Source: PubChem BioAssay (EPA / NIEHS)
Inconclusive results are not listed. The source made the active and inactive calls. How the source made its calls: active means hit-call score of the fitted dose curve at least 0.9, where 1 is the maximum; inconclusive means response in the unintended direction; inactive means score below 0.9.

assay: ATG_M_06_TRANS: Attagene TRANS-FACTORIAL HepG2 Assay for M06 Transcription Factor (Internal Marker) (AID 2282983); conditions: HepG2 Attagene TRANS M06 internal marker reporter
Procedure: ATG_TRANS is a cell-based, multiplexed-readout assay that uses HepG2, a human liver cell line, with measurements taken at 24 hours after chemical dosing in a 24-well plate.ATG_M_06_TRANS is one of 30 assay component(s) measured or calculated from the ATG_TRANS assay. It is designed to make measurements of mRNA induction, a form of inducible reporter, as detected with fluorescence intensity signals by Reverse transcription polymerase chain reaction (RT-PCR) and Capillary electrophoresis technology.Data from the assay component ATG_M_06_TRANS was analyzed into 1 assay endpoint. This assay endpoint, ATG_M_06_TRANS, was analyzed in the positive analysis fitting direction relative to DMSO as the negative control and baseline of activity. Using a type of inducible reporter, measures of mRNA for gain-of-signal activity can be used to understand the background control at the transcription factor-level as they relate to the gene . Furthermore, this assay endpoint can be referred to as a secondary readout, because this assay has produced multiple assay endpoints where this one serves a background control function. To generalize the intended target to other relatable targets, this assay endpoint is annotated to the background measurement intended target family, where the subfamily is internal marker.
Human liver HepG2 cells are transiently transfected with multiple reporter transcription units (MRTUs) in 6-well plates using FuGene 6 reagent (Roche; 3 ml FuGene/1 mg DNA). The MRTU constructs are regulated by a cis-regulating element (promoter). […] A major difference between the CIS and TRANS system is that in CIS activities of endogenous TFs are measured, whereas the TRANS assay evaluates changes in activities of exogenous, chimeric NR-Gal4 proteins. […] At the end of 24 hour incubation, total RNA was isolated using TriZol reagent (Invitrogen). The isolated RNA is then reverse-transcribed using oligo(dT) primer and Mo-MLV reverse transcriptase (Invitrogen) with DNAse I (Ambion) treatment for 30 min. The one-tenth of the produced cDNA was amplified by PCR using Taq DNA polymerase (Invitrogen) and two reporter sequence-specific primers. The PCR products were fluorescently labeled by primer extension with 6-arboxyfluorescein (6-FAM) 5'-labeled reporter sequence-specific primer (2 min at 95 C, 20 s at 68 C and 10 min at 72 C) and these products were digested with 5U of HpaI (New England Biolabs) for 2h at 37 C. The fragments were purified using Qiaquick PCR columns (Qiagen), analyzed on an ABI 3130xL genetic analyzer (Applied Biosystems) with peak positions identified by using a set of X-rhodamine (ROX)-labeled MapMarker1000 molecular weight standards (BioVentures). The raw capillary electrophoresis data was processed using Attagraph software (Attagene).

outcome, inactive:
CC(C)CC(=O)O
CCCCCCCCCC/C=C/C1CC(=O)OC1=O (stereo not given)
CC(C)=CCOC(=O)c1ccccc1
CC(C)CC(=O)CC(C)C
Cc1cc(O)cc(C)c1Cl
CCCC(=O)OC
Cc1ccccc1S(=O)(=O)O
CN(C)CCC(c1ccc(Cl)cc1)c1ccccn1 (stereo not given)
c1ccc(CNc2ncnc3nc[nH]c23)cc1
C=C(C)C(=O)OCC1CCCO1 (stereo not given)
CCCCCCC(O)CCCCCCCCCCC(=O)OC (stereo not given)
CCOc1ccc2c(c1)C(C)CC(C)(C)N2 (stereo not given)
CC(=O)Nc1c(I)c(NC(C)=O)c(I)c(C(=O)O)c1I
C1=CCC=C1
CCCCCC[C@@H](O)C/C=C\CCCCCCCC(=O)O
CC1=C(CC=O)C(C)(C)CCC1
CC(=O)OC(C)(C)Cc1ccccc1
C=C1CC[C@H]2C[C@@H]1C2(C)C
CC[N+](CC)(CC(=O)Nc1c(C)cccc1C)Cc1ccccc1 (tested in a mixture with another compound)
CCO[Si](OCC)(OCC)c1ccccc1
CC=CC(=O)O
Oc1cccc2ccccc12
CN(C)CCCN1c2ccccc2CCc2ccc(Cl)cc21
Sc1nc2ccccc2s1
O=C1NC(=O)C2CC=CCC12 (stereo not given)
N#CCN(CC#N)CCN(CC#N)CC#N
O=S(=O)(O)c1cccc2ccccc12
O=C(C1CCCCC1)N1CC(=O)N2CCc3ccccc3C2C1 (stereo not given)
Clc1ccccn1
OCCOCCOCCOCCOCCO
NC(=O)c1ccc([N+](=O)[O-])cc1Cl
O=C(O)c1ccccc1C(=O)O
O=C1NC(=O)[C@@H]2CC=CC[C@H]12
O=C(O)/C=C\C(=O)O
CO[Si](CCCNCCN)(OC)OC
Oc1ccc(Oc2ccccc2)cc1
Clc1ccc(Sc2cc(Cl)c(Cl)cc2Cl)cc1
CCCCCCCCCCCCCCCCCC[N+](C)(C)C
O=C(O)c1cc(Cl)cc(Cl)c1O
NC(N)=Nc1nc(CSCCC(N)=NS(N)(=O)=O)cs1
